# Structures can show the parent of a compound that is named as a salt.
# System: S. cerevisiae AD1-9 (efflux-pump deficient), vegetative growth in YPD
# Assay: growth sensitivity score (doubling time z-score vs DMSO controls); higher = slower growth, strongly negative scores also mark growth inhibition (complete suppression), active = hit call of the paper; in the data active = 2 or more and inactive = the rest
# Procedure, shortened: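 Yeast (Saccharomyces cerevisiae BY4741 and AD1-9) was grown in rich medium in microtiter plates from a starting OD600 of 0.065, with optical density read every 15 min over 24 hours. The growth sensitivity score was the difference between compound and solvent-only means, divided by the solvent-only standard deviation. Every experiment had eight solvent-only wells.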
row,Compound,growth sensitivity score
1,"CCN1CCN(c2cc3c(cc2F)c(=O)c(C(=O)O)cn3C2CC2)CC1 [Enrofloxacin] (stock concentration (mM, diluted 1:100): 10)",37.5 (active)
2,"CC(C)OC(=O)CCC/C=C\C[C@@H]1[C@@H](CC[C@@H](O)CCc2ccccc2)[C@H](O)C[C@@H]1O [Latanoprost] (stock concentration (mM, diluted 1:100): 10.3)",125 (active)
3,"Nc1c2c(nc3c1CCC3)CCCC2 [Amiridine] (stock concentration (mM, diluted 1:100): 10)",4.09 (active)
4,"N[C@@H](C(=O)N[C@@H]1C(=O)N2C(C(=O)O)=C(Cl)CS[C@H]12)c1ccccc1 [Cefaclor] (stock concentration (mM, diluted 1:100): 10)",-1.29 (inactive)
5,"C[C@@H]1C[C@H]2[C@@H]3CCC4=CC(=O)C=C[C@]4(C)[C@@]3(F)[C@@H](O)C[C@]2(C)[C@H]1C(=O)CO [Desoximetasone] (stock concentration (mM, diluted 1:100): 10)",2.17 (active)
6,"Nc1ccc2cn[nH]c2c1 [6-Aminoindazole] (stock concentration (mM, diluted 1:100): 10)",-1.63 (inactive)
7,"CC(CCCCC(=O)Nc1ccc(C(F)(F)F)cc1)NCCc1cnc[nH]1 (stereo not given) (stock concentration (mM, diluted 1:100): 10)",1.41 (inactive)
8,"NC1CCN(c2cccc(Cl)n2)CC1 (stock concentration (mM, diluted 1:100): 10)",-0.47 (inactive)
9,"NC(=O)N1c2ccccc2CC(=O)c2ccccc21 [Trileptal] (stock concentration (mM, diluted 1:100): 10)",1.04 (inactive)
10,"CN(C)CC[C@@H](c1ccc(Br)cc1)c1ccccn1 [Dexbrompheniramine maleate] (stock concentration (mM, diluted 1:100): 7.3)",-0.16 (inactive)
11,"O=C(CCCN1CCC(O)(c2ccc(Cl)cc2)CC1)c1ccc(F)cc1 [Haloperidol] (stock concentration (mM, diluted 1:100): 10)",22.7 (active)
12,"Cc1nc2ccccn2c(=O)c1CCN1CCC(C(=O)c2ccc(F)cc2)CC1 [Pirenperone] (stock concentration (mM, diluted 1:100): 10)",-0.84 (inactive)
13,"CN(CCCN1c2ccccc2CCc2ccccc21)CC(=O)c1ccc(Cl)cc1 [Lofepramine] (stock concentration (mM, diluted 1:100): 10)",51.9 (active)
14,"COc1cc2nc(N3CCN(C(=O)c4ccco4)CC3)nc(N)c2cc1OC [Prazosin] (stock concentration (mM, diluted 1:100): 10)",2.31 (active)
15,"Cc1c2oc3c(C)ccc(C(=O)N[C@@H]4C(=O)N[C@H](C(C)C)C(=O)N5CCC[C@H]5C(=O)N(C)CC(=O)N(C)[C@@H](C(C)C)C(=O)O[C@@H]4C)c3nc-2c(C(=O)N[C@@H]2C(=O)N[C@H](C(C)C)C(=O)N3CCC[C@H]3C(=O)N(C)CC(=O)N(C)[C@@H](C(C)C)C(=O)O[C@@H]2C)c(N)c1=O [Dactinomycin] (stock concentration (mM, diluted 1:100): 10)",-0.59 (inactive)
16,"CC(C)c1ccc2c(c1)c(SC(C)(C)C)c(CC(C)(C)C(=O)O)n2Cc1ccc(Cl)cc1 [Tocris-1311] (stock concentration (mM, diluted 1:100): 10)",6.29 (active)
17,"COC(=O)C1=C(C)NC(C)=C(C(=O)OC2CCCN(Cc3ccccc3)C2)C1c1cccc([N+](=O)[O-])c1 (stereo not given) [Benidipine hydrochloride] (stock concentration (mM, diluted 1:100): 6)",-3.4
18,"CCOC(=O)c1ncn2c1CN(C)C(=O)c1cc(F)ccc1-2 [Flumazenil] (stock concentration (mM, diluted 1:100): 10)",-0.24 (inactive)
19,"N[C@@H](C(=O)N[C@@H]1C(=O)N2C(C(=O)O)=C(CSc3cn[nH]n3)CS[C@H]12)c1ccc(O)cc1 [Seapuron] (stock concentration (mM, diluted 1:100): 8.6)",-1.14 (inactive)
20,"CCC(=O)NS(=O)(=O)c1ccc(-c2c(-c3ccccc3)noc2C)cc1 [Parecoxib] (stock concentration (mM, diluted 1:100): 9.8)",0.73 (inactive)

# From the supplement of paper PMC3414501
